Experimental data from ChEMBL document CHEMBL3988442, “University of Dundee, Small-Polar-MMV Screening Library” (2021).
For some of these results: Results with a measured potency or affinity are listed apart.

Tests used:
Parameters in all cases: scale not given: direction of the effect not stated beside the values
[1] = molecular target: Protein translocase subunit SecA (Escherichia coli (strain K12)) (UniProt P10408); experiment: Assay to Identify E. coli SecA ATPase Inhibitors; format: functional; settings: 30 µM
[2] = molecular target: T1, Ubiquitin-activating enzyme e1, putative (Leishmania donovani (strain BPK282A1)) (UniProt E9BSI1); experiment: Leishmania donovani Ubiquitin Activating Enzyme (LdE1); format: functional; settings: 30 µM
T1 sequence (whole entry): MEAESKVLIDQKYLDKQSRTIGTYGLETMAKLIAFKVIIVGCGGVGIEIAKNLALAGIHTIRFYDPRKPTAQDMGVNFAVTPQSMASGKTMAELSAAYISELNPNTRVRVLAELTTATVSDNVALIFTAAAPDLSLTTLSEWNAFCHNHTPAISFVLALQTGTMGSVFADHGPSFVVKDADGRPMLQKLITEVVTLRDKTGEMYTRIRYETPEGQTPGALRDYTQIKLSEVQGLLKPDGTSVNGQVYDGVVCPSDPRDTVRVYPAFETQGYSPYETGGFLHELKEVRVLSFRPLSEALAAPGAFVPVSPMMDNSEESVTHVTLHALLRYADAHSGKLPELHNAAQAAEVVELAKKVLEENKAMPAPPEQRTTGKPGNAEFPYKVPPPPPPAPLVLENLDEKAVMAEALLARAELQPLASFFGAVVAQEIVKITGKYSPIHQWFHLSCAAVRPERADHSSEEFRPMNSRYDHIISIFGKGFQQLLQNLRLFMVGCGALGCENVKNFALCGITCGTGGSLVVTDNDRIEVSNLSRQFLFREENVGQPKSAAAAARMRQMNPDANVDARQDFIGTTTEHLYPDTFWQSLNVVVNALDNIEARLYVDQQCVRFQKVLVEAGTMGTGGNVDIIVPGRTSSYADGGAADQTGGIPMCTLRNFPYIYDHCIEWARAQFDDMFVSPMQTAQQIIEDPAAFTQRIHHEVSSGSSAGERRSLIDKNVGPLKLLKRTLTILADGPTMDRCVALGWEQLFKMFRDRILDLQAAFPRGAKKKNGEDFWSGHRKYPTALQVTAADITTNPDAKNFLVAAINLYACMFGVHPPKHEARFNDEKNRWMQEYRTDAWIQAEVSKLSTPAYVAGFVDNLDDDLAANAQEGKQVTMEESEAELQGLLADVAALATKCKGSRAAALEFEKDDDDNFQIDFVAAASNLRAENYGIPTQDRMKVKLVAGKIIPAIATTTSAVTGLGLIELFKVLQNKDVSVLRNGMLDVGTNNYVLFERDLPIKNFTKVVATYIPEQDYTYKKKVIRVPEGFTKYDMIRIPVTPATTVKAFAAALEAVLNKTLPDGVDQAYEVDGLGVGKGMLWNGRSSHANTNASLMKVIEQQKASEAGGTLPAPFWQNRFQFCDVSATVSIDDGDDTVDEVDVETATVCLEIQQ

[3] = molecular target: AMP-activated protein kinase, AMPK (Homo sapiens) (UniProt P54646+O43741+P54619+Q9UGJ0+Q9Y478+Q13131+Q9UGI9); experiment: AMP-dependent Kinase enzyme assay. An in vitro enzyme assay that detects ADP turnover that is directly proportional to AMPK activity. This uses naive AMPK that is activated during the assay with MK-8722; format: functional; settings: 30 µM
[4] = molecular target: Sialic acid-binding Ig-like lectin 9 (Homo sapiens) (UniProt Q9Y336); experiment: Hs-Siglec9 ALPHAscreen SOP 20170721; settings: 10 µM
[5] = tested on: Trypanosoma cruzi; experiment: Trypanosoma cruzi phosphomannomutase and mannose-1-phosphate guanylyltransferase assay; format: functional; settings: 10 µM
[6] = molecular target: T2, Arginase-2, mitochondrial (Homo sapiens) (UniProt P78540); experiment: in vitro enzyme assay to detect the production of urea directly proportional to the activity of Arginase II; format: functional; settings: 33.3 µM; note: in the data most compounds retested in dose-response had high values
T2 sequence (whole entry): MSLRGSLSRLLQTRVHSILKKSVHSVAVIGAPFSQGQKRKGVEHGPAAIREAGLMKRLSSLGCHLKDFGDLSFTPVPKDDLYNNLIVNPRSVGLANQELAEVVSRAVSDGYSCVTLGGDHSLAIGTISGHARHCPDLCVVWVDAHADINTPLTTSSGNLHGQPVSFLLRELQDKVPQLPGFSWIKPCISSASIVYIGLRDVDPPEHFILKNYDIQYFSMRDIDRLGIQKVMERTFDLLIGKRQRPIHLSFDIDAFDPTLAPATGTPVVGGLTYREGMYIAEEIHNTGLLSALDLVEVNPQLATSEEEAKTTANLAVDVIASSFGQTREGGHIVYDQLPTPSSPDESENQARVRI

[7] = molecular target: T3, Proteasome subunit beta (Trypanosoma cruzi) (UniProt O96673); experiment: Trypanosoma cruzi proteasome chymotrypsin-like activity (TcProtChymo) assay.; note: in the data most compounds retested in dose-response had high values; format: functional; settings: 9.37 µM
T3 sequence (whole entry): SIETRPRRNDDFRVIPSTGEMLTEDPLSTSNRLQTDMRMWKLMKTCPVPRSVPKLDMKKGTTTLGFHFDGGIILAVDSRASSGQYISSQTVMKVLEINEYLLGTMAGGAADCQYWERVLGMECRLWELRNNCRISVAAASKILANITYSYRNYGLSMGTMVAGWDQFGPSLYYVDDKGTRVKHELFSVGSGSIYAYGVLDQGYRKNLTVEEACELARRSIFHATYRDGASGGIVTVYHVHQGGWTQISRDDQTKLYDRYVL

[8] = organism: Homo sapiens; experiment: To identify inhibition of the IFN signalling (Jak-Stat) pathway via expression of an eGFP reporter gene under the control of an IFN-stimulated response element (ISRE) containing MxA promoter.; format: functional; settings: 30 µM
[9] = molecular target: T4, Tyrosyl-tRNA synthetase, putative (Trypanosoma cruzi (strain CL Brener)) (UniProt Q4DSP6); experiment: Trypanosoma cruzi tyrosyl tRNA synthetase (TcYRS) _High Tyrosine SOP; format: functional; settings: 30 µM; note: in the data most compounds retested in dose-response had high values
T4 sequence (whole entry): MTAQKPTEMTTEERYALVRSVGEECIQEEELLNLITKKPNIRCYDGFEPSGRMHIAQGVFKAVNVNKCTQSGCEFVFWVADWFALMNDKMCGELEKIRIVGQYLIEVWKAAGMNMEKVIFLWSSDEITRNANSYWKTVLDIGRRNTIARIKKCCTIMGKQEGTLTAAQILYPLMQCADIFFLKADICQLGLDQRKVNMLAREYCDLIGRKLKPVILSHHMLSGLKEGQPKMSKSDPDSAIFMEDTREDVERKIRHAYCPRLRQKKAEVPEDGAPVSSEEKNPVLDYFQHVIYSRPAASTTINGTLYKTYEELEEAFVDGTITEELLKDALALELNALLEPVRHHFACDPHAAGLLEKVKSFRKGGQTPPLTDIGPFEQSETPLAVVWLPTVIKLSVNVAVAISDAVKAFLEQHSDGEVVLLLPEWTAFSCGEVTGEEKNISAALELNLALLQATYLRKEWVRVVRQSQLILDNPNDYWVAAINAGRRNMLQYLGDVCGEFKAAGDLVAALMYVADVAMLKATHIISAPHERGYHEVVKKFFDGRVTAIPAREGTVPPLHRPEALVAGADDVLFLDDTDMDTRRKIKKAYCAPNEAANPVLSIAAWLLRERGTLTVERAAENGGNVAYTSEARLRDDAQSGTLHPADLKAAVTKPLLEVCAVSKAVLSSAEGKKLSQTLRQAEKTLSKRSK

[10] = molecular target: T4, Tyrosyl-tRNA synthetase, putative (Trypanosoma cruzi (strain CL Brener)); experiment: Trypanosoma cruzi tyrosyl tRNA synthetase (TcYRS) SOP; format: functional; settings: 30 µM
[11] = molecular target: Chromo domain-containing protein 1 (Saccharomyces cerevisiae (strain ATCC 204508 / S288c) (Baker's yeast)) (UniProt P32657); experiment: ScCHD-1 Enzyme Inhibition Assay; format: functional; settings: 30 µM; note: in the data most compounds retested in dose-response had high values
Chain of Chromo domain-containing protein 1 (Saccharomyces cerevisiae (strain ATCC 204508 / S288c) (Baker's yeast)) (P32657 whole entry, the tested form may be a part): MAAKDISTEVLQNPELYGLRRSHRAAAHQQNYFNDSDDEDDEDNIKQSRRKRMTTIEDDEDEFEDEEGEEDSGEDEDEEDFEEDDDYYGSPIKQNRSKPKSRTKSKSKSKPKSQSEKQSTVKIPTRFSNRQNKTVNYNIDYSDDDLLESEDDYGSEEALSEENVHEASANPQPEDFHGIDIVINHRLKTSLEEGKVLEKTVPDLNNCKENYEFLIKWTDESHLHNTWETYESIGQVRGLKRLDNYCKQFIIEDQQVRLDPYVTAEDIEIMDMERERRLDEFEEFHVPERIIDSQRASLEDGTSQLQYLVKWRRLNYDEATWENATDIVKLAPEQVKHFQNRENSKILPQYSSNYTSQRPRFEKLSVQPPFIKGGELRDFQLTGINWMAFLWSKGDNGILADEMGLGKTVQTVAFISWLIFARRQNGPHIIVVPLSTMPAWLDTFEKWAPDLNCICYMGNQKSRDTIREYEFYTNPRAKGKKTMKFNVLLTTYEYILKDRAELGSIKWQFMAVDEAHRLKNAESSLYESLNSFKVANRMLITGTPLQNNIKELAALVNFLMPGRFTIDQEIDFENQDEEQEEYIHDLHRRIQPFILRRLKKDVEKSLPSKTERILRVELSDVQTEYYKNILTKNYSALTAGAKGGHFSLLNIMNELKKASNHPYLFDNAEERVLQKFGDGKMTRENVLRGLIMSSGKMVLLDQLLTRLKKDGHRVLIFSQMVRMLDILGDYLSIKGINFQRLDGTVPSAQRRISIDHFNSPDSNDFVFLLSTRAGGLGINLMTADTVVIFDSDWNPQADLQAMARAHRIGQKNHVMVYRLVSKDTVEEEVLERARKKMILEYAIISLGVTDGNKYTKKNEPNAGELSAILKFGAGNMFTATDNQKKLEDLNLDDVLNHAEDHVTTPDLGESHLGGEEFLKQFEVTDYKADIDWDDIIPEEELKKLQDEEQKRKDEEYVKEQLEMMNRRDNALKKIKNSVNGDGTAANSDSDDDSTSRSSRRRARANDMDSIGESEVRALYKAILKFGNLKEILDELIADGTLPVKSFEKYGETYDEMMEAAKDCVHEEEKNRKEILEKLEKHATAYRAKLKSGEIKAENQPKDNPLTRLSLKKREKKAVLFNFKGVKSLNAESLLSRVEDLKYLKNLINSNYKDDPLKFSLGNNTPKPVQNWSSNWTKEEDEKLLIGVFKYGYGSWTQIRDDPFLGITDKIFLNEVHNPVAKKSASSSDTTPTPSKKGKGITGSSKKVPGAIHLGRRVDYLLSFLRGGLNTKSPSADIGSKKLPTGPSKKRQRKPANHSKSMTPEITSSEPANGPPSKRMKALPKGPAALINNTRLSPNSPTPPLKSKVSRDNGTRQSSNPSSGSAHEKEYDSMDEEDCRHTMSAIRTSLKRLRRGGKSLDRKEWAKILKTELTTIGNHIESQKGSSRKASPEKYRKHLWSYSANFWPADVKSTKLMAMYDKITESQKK

Chain of Sialic acid-binding Ig-like lectin 9 (Homo sapiens) (Q9Y336 whole entry): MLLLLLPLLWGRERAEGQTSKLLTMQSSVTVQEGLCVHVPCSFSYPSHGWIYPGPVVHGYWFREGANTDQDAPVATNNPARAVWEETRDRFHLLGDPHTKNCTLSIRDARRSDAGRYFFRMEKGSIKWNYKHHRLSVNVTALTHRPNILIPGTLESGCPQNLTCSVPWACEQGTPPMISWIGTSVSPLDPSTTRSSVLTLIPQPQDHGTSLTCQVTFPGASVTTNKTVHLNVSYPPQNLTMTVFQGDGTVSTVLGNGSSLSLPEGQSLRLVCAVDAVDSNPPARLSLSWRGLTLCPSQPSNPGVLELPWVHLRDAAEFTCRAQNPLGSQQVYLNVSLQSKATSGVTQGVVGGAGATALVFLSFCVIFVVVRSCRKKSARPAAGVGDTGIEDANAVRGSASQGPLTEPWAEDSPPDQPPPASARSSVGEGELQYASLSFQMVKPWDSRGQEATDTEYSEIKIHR
Chain of Protein translocase subunit SecA (Escherichia coli (strain K12)) (P10408 whole entry): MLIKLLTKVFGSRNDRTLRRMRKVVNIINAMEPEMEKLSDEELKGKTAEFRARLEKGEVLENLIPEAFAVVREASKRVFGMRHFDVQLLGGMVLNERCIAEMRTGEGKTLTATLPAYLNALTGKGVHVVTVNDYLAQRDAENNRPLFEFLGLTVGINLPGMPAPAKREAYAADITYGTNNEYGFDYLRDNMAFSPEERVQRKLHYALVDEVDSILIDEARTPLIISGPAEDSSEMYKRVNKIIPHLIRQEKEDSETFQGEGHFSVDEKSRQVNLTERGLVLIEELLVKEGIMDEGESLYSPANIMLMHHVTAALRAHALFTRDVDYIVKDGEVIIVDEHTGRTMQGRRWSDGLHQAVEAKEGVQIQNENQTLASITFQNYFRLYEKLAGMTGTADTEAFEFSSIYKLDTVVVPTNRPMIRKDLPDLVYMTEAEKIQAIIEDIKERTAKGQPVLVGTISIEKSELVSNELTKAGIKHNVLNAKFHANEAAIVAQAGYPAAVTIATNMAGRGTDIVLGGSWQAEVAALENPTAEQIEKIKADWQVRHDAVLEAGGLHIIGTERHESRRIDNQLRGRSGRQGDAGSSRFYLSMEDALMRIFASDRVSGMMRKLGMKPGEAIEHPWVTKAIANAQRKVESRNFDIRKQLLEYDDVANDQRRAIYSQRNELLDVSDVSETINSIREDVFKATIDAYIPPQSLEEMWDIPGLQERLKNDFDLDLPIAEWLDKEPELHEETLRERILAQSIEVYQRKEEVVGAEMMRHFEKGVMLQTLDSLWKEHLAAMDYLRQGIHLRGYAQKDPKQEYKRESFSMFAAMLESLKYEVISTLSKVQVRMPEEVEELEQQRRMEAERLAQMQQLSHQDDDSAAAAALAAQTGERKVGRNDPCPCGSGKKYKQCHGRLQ

Structure (SMILES)	Percent Effect [1] [%]	Percent Effect [2] [%]	Percent Effect [3] [%]	Percent Effect [4] [%]	Percent Effect [5] [%]	Percent Effect [6] [%]	Percent Effect [7] [%]	Percent Effect [8] [%]	Percent Effect [9] [%]	Percent Effect [10] [%]	Percent Effect [11] [%]
Cc1ccc(-c2cc(N)c(=O)n(CC(=O)NC3CCCCC3)n2)s1	-4.68	6.76	14.2	4.48	-4.74	4.41	8.42	15.6	1.07	6.49	-8.72
CCn1cc(CN2CCCn3nc(CCC(=O)NCCO)cc3C2)cn1	-3.01	5.2	13.5	4.51	-5.41	0	19.8	-0.55	4.3	8.64	0.629
c1ccc(C[C@H]2[C@H](N3CCOCC3)CCN2Cc2cccnc2)cc1	-1.09	2.67	3.8	7.7	-5.21	-56.1	4.1	-7.93	1.04	12.5	-4.71
Cc1nn(C)c(C)c1NC(=O)CN1CCc2c(nc(C(C)C)n2C)C1	-0.874	8.11	-7.75	18.4	7.34	12.9	7.93	22.8	5.82	14.6	-2.17
Cc1cccc(C)c1OCCNC(=O)NC(C)c1nncn1C (stereo not given)	-5.7	15.6	-1.02	-14.1	5	-2.32	25.8	18.1	8.57	23.5	-21.4
